High-throughput results: PubChem BioAssay, National Center for Advancing Translational Sciences (NCATS)
POLB inh: qHTS Assay for Inhibitors of DNA Polymerase Beta. P06746. 340,000 compounds, 1.3% hits. Pol beta primer extension/strand displacement, fluorescence kinetic. Potency, µM (series often up to 114 µM), for inactives: at the highest dose activity change, negative = inhibition, actives largely listed as inhibitors; note: % is set by controls: 0 for no effect and ±100 for the full control effect
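Enzyme-only controls used 10 nM Pol beta; buffer lacking enzyme served as negative control. Compound preincubated 15 min, then 50 nM substrate added; 0 and 10 min reads at room temperature.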
POLK inh: qHTS for Inhibitors of Polymerase Kappa | DNA polymerase kappa (Homo sapiens), Q9UBT6 | purified Pol kappa, fluorescent DNA synthesis assay, 10 min | Potency, µM (series often up to 107 µM), inactives show top-dose activity, negative = inhibition, usual class: inhibitors | 400,000 compounds, 0.53% hits | AID 588579, 2011; note: % is set by controls: 0 for no effect and ±100 for the full control effect
Target sequence (Q9UBT6 whole entry, looked up): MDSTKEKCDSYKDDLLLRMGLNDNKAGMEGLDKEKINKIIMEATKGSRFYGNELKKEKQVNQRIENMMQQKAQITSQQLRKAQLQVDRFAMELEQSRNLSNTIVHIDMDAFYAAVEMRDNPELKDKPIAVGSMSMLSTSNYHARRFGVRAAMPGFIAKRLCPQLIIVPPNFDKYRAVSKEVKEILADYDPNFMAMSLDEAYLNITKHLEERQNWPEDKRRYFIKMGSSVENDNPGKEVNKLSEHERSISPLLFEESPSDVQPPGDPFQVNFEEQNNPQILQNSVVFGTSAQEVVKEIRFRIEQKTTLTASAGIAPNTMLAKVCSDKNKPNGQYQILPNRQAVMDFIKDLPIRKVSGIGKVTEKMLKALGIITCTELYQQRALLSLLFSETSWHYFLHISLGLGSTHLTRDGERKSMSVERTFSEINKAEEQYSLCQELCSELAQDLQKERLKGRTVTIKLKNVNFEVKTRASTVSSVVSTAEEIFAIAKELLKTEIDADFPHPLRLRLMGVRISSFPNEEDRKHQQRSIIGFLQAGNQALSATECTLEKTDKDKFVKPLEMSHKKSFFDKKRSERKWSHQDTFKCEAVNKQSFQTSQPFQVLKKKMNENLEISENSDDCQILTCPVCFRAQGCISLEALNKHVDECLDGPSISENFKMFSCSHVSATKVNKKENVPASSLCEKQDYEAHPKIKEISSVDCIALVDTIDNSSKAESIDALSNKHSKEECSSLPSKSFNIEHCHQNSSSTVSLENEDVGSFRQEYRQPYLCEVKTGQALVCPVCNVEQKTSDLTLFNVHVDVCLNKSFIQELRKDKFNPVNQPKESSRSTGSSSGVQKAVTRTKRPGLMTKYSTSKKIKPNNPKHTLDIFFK
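10 nM Pol kappa was preincubated with compounds for 15 min at room temperature. Reaction started with 50 nM (final) substrate. Fluorescence read kinetically at 0 and 10 min.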
Pol iota inh: qHTS for Inhibitors of Polymerase Iota | Pol iota fluorescent replication assay, 10 min | Potency, µM (doses to about 115 µM), for the others: top-dose activity, negative = inhibition, usual class: inhibitors | 390,000 compounds, 1% hits | AID 588590, 2011
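Pol iota at 10 nM preincubated 15 min with compounds at room temperature; reaction started with fluorescent substrate, 50 nM final. Fluorescence read kinetically at 0 and 10 min; buffer-only wells as negative control.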
WRN helicase inh: qHTS for Inhibitors of WRN Helicase. Bifunctional 3'-5' exonuclease/ATP-dependent helicase WRN (Homo sapiens), Q14191. WRN helicase unwinding, fluorescent forked duplex, kinetic. 360,000 compounds, 0.46% hits. AID 651768, 2012. Potency, µM (titrated, usually from 114 µM), for inactives: at the highest dose activity change, negative = inhibition, usual class: inhibitors; note: % is set by controls: 0 for no effect and ±100 for the full control effect; nearly all actives have a fitted effect of over 55% in size
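Enzyme (20 nM final) and test compound sit together 15 min at room temperature before substrate addition. Substrate is a single-forked duplex oligonucleotide (100 nM) labelled with fluorophore and quencher, with 2 mM ATP; helicase unwinding raises red fluorescence, read kinetically.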
Pol eta inh: qHTS for Inhibitors of Polymerase Eta; DNA polymerase eta (Homo sapiens), Q9Y253; Potency, µM (doses to about 114 µM), without a hit: at the top dose activity change, negative = inhibition, most hits filed as inhibitors; recombinant Pol eta, fluorescent DNA replication assay; AID 588591, 2011; 390,000 compounds, 1.2% hits; note: % is set by controls: 0 for no effect and ±100 for the full control effect
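Fluorescent replication assay: 50 nM final substrate added after a 15 min room-temperature compound preincubation with 10 nM enzyme. Signal taken at 0 min and again at 10 min.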
An asterisk follows results filed as active; ? = inconclusive; / = no result shown; ! = not confirmed by another sample; [ ] = dose if it differs, or a comment. Only some compounds are listed: those with a hit (about 2.3% of all), similar ones and a draw of the others. Calls come from the whole dose curve; as a rule, active = well fitted curve in the direction sought with a large enough effect; inconclusive = small, poorly fitted or top-dose-only effect, or another doubt; inactive = no such curve, though single readings can be large; an effect the other way counts as inactive or inconclusive. Potency is the fitted concentration of half-maximal effect.

SMILES	POLB inh	POLK inh	Pol iota inh	WRN helicase inh	Pol eta inh
Cc1ccc(C2C(=O)N(C3CCCCCC3)CC(=O)N2CCC2=CCCCC2)cc1 (centres undefined)	3%	-3%[60.1 µM]	23%	/	-12%
CCCCOC(=O)CSC1=C(C#N)C(c2ccccc2OCC)C(C#N)C(=O)N1 (centres undefined)	12%	-38%	79µM*	-20%[57.1 µM]	-15%
O=C(CSc1nnc(-c2ccncc2)n1-c1ccc(F)cc1)NC(=O)NCc1ccco1	28µM*	?	20µM*	?	79µM*
COc1cc(OC)cc(C(=O)N/N=C\c2ccoc2)c1	28µM*	-29%	?	-12%	?
Cc1cc(C(c2ccc(C)o2)c2ccc(C)o2)c(O)c([N+](=O)[O-])c1	6%	-11%	?	-13%	-19%
CCN(Cc1ccccc1)c1ccc(/C=C/c2nccc3ccccc23)cc1	/	-5%	4%	/	/
CCOc1ccccc1-c1c2cc(O)c(=O)cc-2oc2cc(O)c(O)cc12	1.6µM*	14µM*	/	89µM*	28µM*
Cc1ccccc1-c1nnc(SCc2ccc(F)cc2)o1	-28%	-8%	89µM*	-7%[57.1 µM]	7%
COC(=O)c1cn(CCOc2ccccc2F)c2ccccc12	89µM*	-20%	0%	-16%	-11%
CSc1nc(N)c2ncn([C@@H]3O[C@H](COP(=O)(O)OP(=O)(O)O)C(O)[C@H]3O)c2n1 (some centres undefined)	/	-7%[60.1 µM]	/	/	/
O=C(/C=C/c1ccccc1)c1ccccc1	46%	-19%	22µM*	-17%[57.1 µM]	?
CNc1cc[n+](C)c2ccccc12	/	-18%	24%	/	/
COc1cc(CN(C(=O)c2ccc(Cl)cc2)C2CCS(=O)(=O)C2)cc(OC)c1OC (centres undefined)	1%	13%	10%	/	-14%
O=C(O)c1ccccc1-c1c2cc(Br)c(=O)c(Br)c-2oc2c(Br)c(O)c(Br)cc12	/	10µM*	/	/	/
CCCCCCOc1ccc(CC(=O)O)cc1	/	2%	31%	/	/
Cc1ccc(CCNC(=O)c2ccc(Cn3c(=O)c4cccn4c4cccnc43)cc2)cc1	?	-17%	79µM*	/	?
CCOc1cc(/C=C2/SC(=S)N(Cc3ccccc3)C2=O)ccc1O	?	-24%	?	35µM*	?
NNc1nc(C(F)(F)F)nc2ccccc12	2%	8%	55%	1%	-3%
COC(=O)c1cccc(-n2c(C)cc(/C=C3\SC(=O)NC3=O)c2C)c1	/	/	/	-13%	0%
CCCn1nc(C(=O)NCCc2ccc(S(N)(=O)=O)cc2)c2ccccc2c1=O	15%	-10%	-10%[58.9 µM]	-9%	-5%
COc1ccc(-c2nnc(C3CCN(C(=O)c4ccccc4F)CC3)o2)cc1	24%	-18%	10%	/	5%
C=C(C)C1CCC2(C(=O)O)CCC3(C)C(CCC4C5(C)C(C=O)C(O)C(C)(C)C5CCC43C)C12 (centres undefined)	0%	-15%	-25%	-4%[11.6 µM]	79µM*
NS(=O)(=O)c1ccc(NC(=O)CSc2ncnc3ccccc23)cc1	32µM*	-3%	-24%	-8%	-14%
CCOC(=O)c1cc(S(=O)(=O)NCc2ccc(Cl)cc2)[nH]n1	35%	-9%[60.1 µM]	?	/	-8%
Cc1cc2c(=O)c(C(=O)c3ccncc3)cn(CC(=O)Nc3cccc(C)c3C)c2cc1C	40µM*	2%[60.1 µM]	?	/	-24%
SMILES	POLB inh	POLK inh	Pol iota inh	WRN helicase inh	Pol eta inh
CN1C/C(=C/c2ccccc2[N+](=O)[O-])C(=O)/C(=C\c2ccccc2[N+](=O)[O-])C1	/	?	89µM*	-8%[11.6 µM]	?
CCOC(=O)C1=C(C)NC(=S)NC1c1ccco1 (centres undefined)	0%	?	22µM*	?	?
C[C@@H]1CC2C3CCC4=CC(=O)C=CC4(C)[C@@]3(F)[C@@H](O)CC2(C)[C@@]1(O)C(=O)CO (some centres undefined)	/	3%[60.1 µM]	/	/	/
O=C1c2ccccc2-c2nnc(-c3ccc(F)cc3)cc21	22%	-7%	?	9%	-14%
COc1ccc(CCNC(=O)CCc2nc3sc4c(c3c(=O)[nH]2)CCCC4)cc1	35µM*	-27%	?	-28%	?
CCCCCCC[n+]1ccc(/C=C/c2c[nH]c3ccccc23)c2ccccc21	/	32µM*	?	/	/
Cc1ccc(S(=O)(=O)/N=C2\C=C(NS(=O)(=O)c3ccccc3)C(=O)c3ccccc32)cc1	/	-13%	?	?	?
CC(=O)O[C@H]1CC2(C)[C@@H](C[C@@H](O)[C@H]3[C@@]4(C)CC[C@@H](O)[C@@H](C)[C@@H]4CC[C@@]32C)C1=C(CCC=C(C)C)C(=O)O (some centres undefined)	-1%[57.1 µM]	0%[60.1 µM]	-6%[58.9 µM]	/	0%[57.1 µM]
NS(=O)(=O)c1ccc(NS(=O)(=O)c2ccc(NC(=O)c3ccc(-c4ccccc4)cc3)cc2)cc1	?	?	56µM*	?	?
COc1ccccc1NC(=O)N1CC=C(c2c[nH]c3ccccc23)CC1	4%	2%	21%	/	/
O=C(O)c1ccc(CN2C(=O)CSC2=S)cc1	?	50µM*	?	-16%[57.1 µM]	-3%
O=C(NCCCCCCNC(=O)ON=C1CCCCC1)ON=C1CCCCC1	/	13%[60.1 µM]	/	/	/
C/C(=N\Nc1ccc(Cl)c(C(=O)O)c1)c1ccc(N2CCOCC2)cc1	-8%	?	?	-21%	28µM*
CCOc1ccc(C(c2c(C)[nH]n(-c3ccccc3)c2=O)c2c(C)[nH]n(-c3ccccc3)c2=O)cc1OC	-1%	-25%	0.71µM*	/	-2%
Cc1cccc(NC(=O)Cc2cccs2)n1	40µM*	-33%	5%	-15%	11%
CN(C)c1ccc(/C=C/C(=O)c2cccc(Br)c2)cc1	?	?	79µM*	?	-18%
COc1ccc(C(=O)COC(=O)c2ccc3c(c2)NC(=O)CS3)c(OC)c1	/	?	40µM*	3%[11.6 µM]	?
Cc1ccc(NC(=O)C2CCN(c3nnc(C)c4c(C)n(-c5ccccc5)nc34)CC2)cc1Cl	-11%	4%	6%	/	-11%
Cc1cc(C)c(S(=O)(=O)Nc2cc(SCC(=O)O)c(O)c3ccccc23)cc1C	-21%	-14%	20µM*	22µM*	35µM*
c1ccc(N2CCN(c3ncnc4[nH]ncc34)CC2)cc1	1%	-5%[60.1 µM]	-4%	/	13%
NC(=O)c1ccc(N=C2C(=O)Nc3ccc([N+](=O)[O-])cc32)cc1	?	-9%	?	4%	20µM*
c1ccc(Sc2ccccn2)cc1	/	2%	-12%	-5%	-3%
Nc1nc(SCC(=O)N2N=C3/C(=C/c4ccco4)CCCC3C2c2ccco2)n[nH]1 (centres undefined)	5%	-25%	45µM*	-4%	?
O=C1c2ccccc2C(=O)c2[nH]c(=O)[nH]c21	50µM*	?	14µM*	-15%[11.6 µM]	32µM*
CC(=C/c1ccccc1)/C=N/NC(=O)c1ccccn1	63µM*	5%	24%	-3%	-9%
O=C1SC(Nc2ccccc2)C(=O)N1c1ccccc1 (centres undefined)	/	-23%	12%	/	/
